For 18 compounds, outcome results are on record in PubChem BioAssay AID1053124 (Broad Institute, 2014).

Measured potencies and affinities stand elsewhere. Calls of active or inactive are those of the source.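 The calls were made as follows: active = cell killing whose fitted half-effect concentration is at most twice the top valid dose tested; inconclusive = flat curve with 30 to 70% killing, or a poor fit; inactive = effect in the rising direction, plus the rest.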

This assay is described as follows: viability loss in A549 lung cells – cell-based, ATP luminescence, cherry-pick, set 2, cytotoxicity control, dose response (AID 1053124). The note with it: ATP luminescence (CellTiter-Glo), 72 h; series mostly up to 26 µM. (In general: ATP-based viability assays read luminescence as a measure of living cells.)
`O=C(O)c1ccc(-c2ccc(/C=C3\NC(=O)N(Cc4ccc(Cl)cc4)C3=O)o2)cc1`: the result was inactive.

For the compound `O=C(CCc1c[nH]c2ccccc12)OCC(=O)c1ccccc1`, the compound was called inactive.

On to `CSc1ccc(Cn2c(C)c(C(=O)NCc3cccc(Cl)c3)sc2=O)cc1`, for which the call was inactive.

On to `CCc1nnc(NC(=O)c2ccc(-c3ccccc3F)o2)s1`, for which the compound was classed as inactive.

Take `COc1ccc(C(=O)Oc2cc(N)n(S(=O)(=O)c3ccccc3)n2)cc1`: the result was inactive.

Take `O=c1[nH]c(Nc2ccccc2Cl)cc2ccccc12`: the call was inactive.

`CCOCCCNc1c(CC)c(C)c(C#N)c2nc3ccccc3n12`: the result was inactive.

With `CCOc1ccc(C(=O)c2cc3ccc(O)cc3oc2=O)cc1`, the compound was called inactive.

`Cc1cccn2c(=O)c3cc(C(=O)NCc4ccc(F)cc4)c(=N)n(CCCN4CCOCC4)c3nc12`: the compound was called inactive.

`Cc1c(O)ccc2cc(S(=O)(=O)c3ccccc3)c(=O)oc12`: the outcome was inactive.

As for `CCC(C)n1c(=N)c(C#N)cc2c(=O)n3cccc(C)c3nc21` (stereo not drawn), the compound was called inactive.

`COc1ccccc1OCc1ccc(C(=O)N(C)c2ccccc2)o1`: the compound was called inactive.

In the case of `Cc1c2c(n3c(nc4ccccc43)c1C#N)N(CCN1CCOCC1)CC2`, the compound was classed as inactive.

On to `Nc1ccc(C#Cc2ccc3c(=O)c4ccccc4oc3c2)cc1`, for which the call was inactive.

For the compound `CCOC(=O)c1c(C)n(C)c2ccc(OCC(O)CN3CCC(C)CC3)cc12` (stereo not drawn), the compound was called inactive.

As to `CCOc1ccc2nc(NCCCNC(=O)c3cc(OC)c(OC)c(OC)c3)c(C#N)cc2c1`, the compound was called inactive.

As for `Nn1c(SCC(=O)N2CCCC2)nnc1-c1cccs1`, the result was inactive.

Turning to `O=C(O)C1=CC[C@@H](c2ccc(Cl)cc2)N(S(=O)(=O)c2ccc(Cl)cc2)[C@H]1c1ccc(F)cc1`, the compound was classed as inactive.
